# Measurements taken from PubChem BioAssay AID743289 (Broad Institute, 2014).
# The list shows a part of the results. Unmarked numbers belong to inactive results.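 Rule for the calls: active = compounds lowering fluorescence whose fitted half-maximal concentration is no more than twice their top tested dose; inconclusive = flat fit with 30 to 70% inhibition, or poor fit; inactive = the rest.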
# Molecular target: Caspase-1 (Homo sapiens) (UniProt P29466)
# Assay: human caspase-1 inhibitors, dose response, selectivity assay for caspase-6 inhibitor project, biochemical, Z-YVAD-R110 fluorescence, cherry-pick, set 2 (AID 743289)
# Conditions: purified caspase-1, Z-YVAD-R110 cleavage fluorescence; series mostly up to 35 µM; activity change, negative = inhibition: at the top concentration
# Sequence of Caspase-1 (Homo sapiens) (P29466 whole entry, looked up): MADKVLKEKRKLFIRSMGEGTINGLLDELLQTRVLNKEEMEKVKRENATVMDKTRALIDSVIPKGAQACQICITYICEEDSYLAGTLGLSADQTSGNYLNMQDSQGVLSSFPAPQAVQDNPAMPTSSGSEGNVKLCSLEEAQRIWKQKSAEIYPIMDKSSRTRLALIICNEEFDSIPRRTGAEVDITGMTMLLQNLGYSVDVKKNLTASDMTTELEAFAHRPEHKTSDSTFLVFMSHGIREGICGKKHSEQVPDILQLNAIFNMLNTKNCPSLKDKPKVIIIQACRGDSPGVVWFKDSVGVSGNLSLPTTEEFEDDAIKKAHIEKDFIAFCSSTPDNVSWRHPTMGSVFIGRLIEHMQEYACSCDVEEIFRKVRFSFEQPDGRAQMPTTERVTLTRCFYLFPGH
row,SMILES,"activity change, negative = inhibition"
1,COc1cc(NC(=O)COC(=O)c2ccc([N+](=O)[O-])s2)cc(OC)c1OC,-2.52%
2,CCN(CC)CCCC(C)n1c2nc(=O)[nH]c(=O)c-2nc2cc(Cl)ccc21 (stereo not given),-0.661%
3,CNS(=O)(=O)c1cccc(C(=O)OCC(=O)N2c3ccccc3NC(=O)C2(C)C)c1,-1%
4,Cc1c(CCC(=O)O)c(=O)oc2c(C)c(OCc3ccccc3Cl)ccc12,20.6%
5,O=c1ccc2c(-c3ccccc3S(=O)(=O)O)c3ccc(O)c(O)c3oc-2c1O,-6.4%
